# Screens: PubChem BioAssay, several laboratories
# This is a sample that favours compounds with a hit; in the whole collection about 2.6% have one here.
# PHOSPHO1 block – blocks human PHOSPHO1 phosphatase activity. inhibition, % at 13.3 µM. recombinant PHOSPHO1, absorbance phosphatase assay. 290,000 tested, 1.1% active. Q8TCT1; in the data active = inhibition above about 60%
# eIF4H inh – inhibitors of RNA binding by human eIF4H | Q15056 | eIF4H fluorescence polarization binding assay | inhibition, % at 35 µM | 290,000 tested, 0.94% active | AID 2012;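 note: calls also rest on retests at 20 µM and on dose response follow-up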
# ABCB6 inh 2 – human ABCB6 transporter inhibition; Q9NP58; K562-ABCB6 porphyrin accumulation, flow cytometry, 1 h; hits give low values; fluorescence ratio to DMSO, % at 10 µM; 360,000 tested, 0.19% active;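 active = fluorescence ratio to DMSO below 75%, the collection mean minus 3 SD; inconclusive = too few cells collected in the well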;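 note: signal is porphyrin accumulated inside mitochondria; 100% equals median channel fluorescence of DMSO control wells; lower ratio means ABCB6 inhibition with less porphyrin fluorescence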
# AI-2 QS modul – modulates the Vibrio harveyi AI-2 quorum sensing system; Vibrio harveyi JMH597 AI-2 luminescence/OD600 ratio, 9 h; hits give low values; strain lacks LuxN and CqsS sensors; 0 = neutral-control median; activity change, % at 7.5 µM; 300,000 tested, 0.4% active; AID 2094; in the data active = activity change below about -75%, passing the limit was not always enough; inconclusive = no clear call, values can overlap the other calls;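 note: luminescence divided by OD600 gain over 9 h not by final OD600 alone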
# PABP1 MLLE inh – blocks PAM2 peptide binding to the PABP1 MLLE domain; P11940; GST-MLLE / FITC-PAM2 fluorescence polarization; inhibition, % at 20 µM; 360,000 tested, 0.36% active; AID 588489; in the data active = inhibition above about 35%, passing the limit was not always enough;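 note: plate controls were DMSO wells with GST-MLLE for no effect and wells lacking GST-MLLE protein for full effect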
# PABP FP inh – PABP-poly(A) binding inhibition | P11940 | PABP-poly(A) RNA binding, fluorescence polarization | calls only at 35 µM | 290,000 tested, 1% active | AID 2014;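 note: calls also rest on retests at 20 µM and on dose response follow-up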
# Active calls of the source: *; i = inactive; ? = inconclusive; nt = no result shown; + = active, no number. Unless noted, the rule behind the calls is not given here.
SMILES,PHOSPHO1 block,eIF4H inh,ABCB6 inh 2,AI-2 QS modul,PABP1 MLLE inh,PABP FP inh
O=C(CSc1cn[nH]n1)Nc1ccc(O)c(C(=O)O)c1,19,8,101,20,38*,i
COc1ccc(C(=O)c2[nH]c(N)c(C(=O)NCCc3c[nH]c4ccccc34)c2-c2ccc(Cl)c(F)c2)cc1,nt,nt,97,nt,nt,nt
Cc1nnc(N2C(=O)c3oc4ccccc4c(=O)c3C2c2ccco2)s1 (centres undefined),-2,22,103,26,48*,i
CC(=O)c1ccc(N/C=C\C(=O)c2ccc(C)cc2)cc1,51,7,93,16,1,i
CC(=O)N1c2ccccc2C2(O)N=C(C)SC12 (centres undefined),72*,-6,102,12,18,i
COc1ccc(NC(=O)C2(C)CCCN(C(C)=O)C2)cc1F (centres undefined),nt,nt,99,nt,6,nt
O=C(COc1ccccc1)N/N=C/c1ccc([N+](=O)[O-])o1,-6,51*,107,-20,6,+
Cc1cc(C(=O)CSc2nnc(-c3cccnc3)n2-c2ccccc2)c(C)n1CC1CCCO1 (centres undefined),74*,12,95,13,17,i
c1coc(-c2cc3nc(NC4CCCCC4)ccn3n2)c1,nt,nt,79,nt,2,nt
CS(=O)(=O)N1Cc2ccccc2CC1C(=O)O (centres undefined),32,?,99,13,12,+
O=S1(=O)CC(N2CCN(c3ccccn3)CC2)CN1Cc1ccccc1 (centres undefined),nt,nt,97,nt,-4,nt
O=C(O)CN1C(=O)C2C3CC(C2C1=O)C1C(c2ccc(F)cc2)c2sc(=O)[nH]c2SC31 (centres undefined),16,8,102,16,39*,i
CCOc1ccc2nc(SC3CC(=O)N(c4ccc(C)cc4)C3=O)sc2c1 (centres undefined),84*,-2,108,31,-20,i
CCCCn1c(N)c(N(Cc2ccccc2OC)C(=O)C(C)Oc2ccc(F)cc2)c(=O)[nH]c1=O (centres undefined),nt,nt,99,-2,-14,nt
Cc1cccc(-c2noc(Cc3ccc(Cl)cc3)n2)c1,24,0,95,-64,10,i
O=C(NCc1ccccc1)c1cc(C2CCCN(C(=O)CCCc3ccccc3)C2)on1 (centres undefined),nt,nt,107,nt,6,nt
Cc1ccc(C)c(C(O)c2ncc(-c3ccccc3Cl)[nH]2)c1 (centres undefined),nt,nt,100,nt,-1,nt
COC(=O)[C@@]1(Sc2ccc(C)cc2)CC(=O)N(C(=O)CCc2ccccc2)[C@@H]1c1ccccc1,nt,nt,94,nt,nt,nt
CCOC(=O)[C@]12CCCC=C1N(Cc1ccc(Cl)cc1Cl)C(=O)[C@H](CC(=O)NCc1cccs1)C2,nt,nt,99,nt,nt,nt
COc1ccc(OCC(=O)Nc2ccc3c(c2)nc(CCN2CCN(C)CC2)n3C)cc1,70*,-2,99,-4,6,i
O=C(N/N=C/c1cc(Br)c(Br)o1)c1ccc2c(c1)OCCO2,17,76*,95,60,-52,+
COc1ccc2c(c1OC)C(=O)N(c1ccc(C)c(C)c1)C2=O,-42,0,99,9,17,i
O=C(c1ccc2c(c1)OCO2)C1CCCN(C(=O)NCc2ccccc2)C1 (centres undefined),46,58*,97,8,-1,+
CCCCCC(=O)Nc1cccc(C2=NOC3(C2)C[C@H](C(N)=O)N(C(=O)CC#N)C3)c1 (some centres undefined),18,103,nt,17,nt,+
CN(C)c1nc(-c2cn(CCC#N)c3ccccc23)cs1,43,18,105,6,49*,i
CC1(C(=O)NS(=O)(=O)C2CC2)CCCN(C(=O)c2ccc(C(F)(F)F)cc2)C1 (centres undefined),nt,nt,102,nt,-1,nt
Cn1c(=S)oc2ccccc21,-141,-5,90,19,25,i
COC(=O)c1ccc(CSc2nnc(SCc3ccc(C(=O)OC)o3)s2)o1,54,-9,100,0,-86,i
Cc1ccccc1-n1c(-c2ccc3ccccc3n2)n[nH]c1=S,71*,1,106,7,-12,i
COc1ccc2c(c1OC)C(=O)N1C2SC[C@H]1C(=O)NC1CCCC1 (some centres undefined),24,-11,96,11,41*,i
